What all share (assay): PBM binding z-score (relative to random genomic background probes); higher = stronger binding; sequences stand for … in GC…GCGATTGACAGCGTAGAATGAAGG
For assay [1], the system named is RARb homodimer (NR concentration 270 nM). The essentials: (§1)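 Custom Agilent 4×180K protein-binding microarrays carried double-stranded probes, each with a 34-nt variable region. These regions held direct-repeat seeds, single-nucleotide variants, half-site ablations and random human genomic background sequences. Ligand-free nuclear receptor dimers were incubated on the arrays for 1 h, antibodies against each partner (one per run) detected binding, and scanned fluorescence was regression-normalized. Binding z-scores take the random background probes as reference.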

Assay [2] deals with RARg:RXRa (NR concentration 270 nM, RXRa partner concentration 90 nM). In a few lines:
as §1

For assay [3], the system named is RARg homodimer (NR concentration 270 nM). In a few lines: as §1
For assay [4], the system named is RXRa DBDmut IVT, anti-RXR (DBD mutation: RXRa K156A/R161A, NR concentration 90 nM). In a few lines: as §1
The subject of assay [5] is RXRa homodimer (NR concentration 180 nM). In a few lines: as §1
Assay [6] deals with THRa:RXRa (NR concentration 90 nM, RXRa partner concentration 90 nM). In a few lines:
as §1

The test system of assay [7] is THRa homodimer (NR concentration 90 nM). In a few lines:
as §1

For assay [8], the system named is VDR:RXRa (NR concentration 270 nM, RXRa partner concentration 90 nM). In a few lines: as §1
Assay [9] relates to VDR homodimer (NR concentration 270 nM). In a few lines: as §1

GGAACGAGGGTAAAGTTGATAGCATCTGTCGACG: the PBM binding z-score in assay [1] stood at 0.332; in assay [2], 0.683; in assay [3] it was 0.562; in assay [4] it was 0.929; in assay [5] it was 0.974; in assay [6] it was 0.383. Besides, the values for the PBM binding z-score in assay [7], in [8] and in assay [9] were -0.45, 0.137 and 0.411, respectively.
As for CCTAGTCGGTCAGGAGGTCACACACCGGATATGA, the PBM binding z-score is 4.67 in assay [1]; 5.93 in assay [2]; 5.46 in assay [3]; 0.219 in assay [4]; 4.75 in assay [5]; 3.37 in assay [6]. Also, the PBM binding z-score was 2.55 in assay [7], 3.97 in [8] and 2.83 in assay [9].
On to GCTTGTAGATCAAGTTTAAGAAAGACTAAGCTAA, for which the PBM binding z-score in assay [1] is -0.242; in [2], -0.195; in assay [3] it was -0.0872; in assay [4] it was 0.649; in [5] it was -0.236; in [6], -0.0932. Besides, the PBM binding z-score in [7] was -0.618; in assay [8], -0.096; in [9], 0.27.
On to TCAGACAGCTGAAGGTAACTCAGGTACGCAGTCG, for which the PBM binding z-score in assay [1] is -0.661; in assay [2], -0.115; in assay [3] it was -0.24; in assay [4], 0.764; in [5] it was 0.413; in [6], 1.05. For the same sequence, the PBM binding z-score in assay [7] is -0.685; in assay [8], 0.484; in [9], -0.186.
For the sequence ATCGAAAGGTCGTGGTGAGTATAGAGAAAGGGAA, the PBM binding z-score turned out to be 2.85 in assay [1]; 4.45 in [2]; 3.8 in assay [3]; 1.52 in assay [4]; 4.79 in assay [5]; 2.82 in [6]. The PBM binding z-score in assay [7] stood at 0.58; in assay [8], 3.85; in assay [9], 1.23.
As to CCGAGTAGGGTATGGGGCATTCAGGCAACGGTGA, the PBM binding z-score in assay [1] is 0.595; in [2], -0.153; in assay [3], -0.189; in assay [4] it was -0.938; in assay [5], 0.102; in assay [6] it was 0.159. Besides, the figures for the PBM binding z-score in [7], in [8] and in assay [9] were 0.0739, -0.217 and 0.36, respectively.
Consider CAGCCTAGGTCAGGGTCAGTATAGGAGGAACGTT, for which the PBM binding z-score worked out at 4.16 in assay [1]; 4.27 in [2]; 4.84 in assay [3]; 0.854 in assay [4]; 3.67 in assay [5]; 3.39 in assay [6]. The PBM binding z-score in [7] stood at 1.53; in [8], 2.7; in [9] it was 1.31.
TCTAGTTGGTCACAGAGGTCACACACGACGGGTA: the PBM binding z-score in assay [1] was found to be 4.61; in [2] it was 5.8; in assay [3], 5.57; in [4], 1.63; in assay [5] it was 6.43; in [6] it was 3.97. Also, the PBM binding z-score in assay [7] was determined as 2.54; in assay [8] it was 6.44; in assay [9], 4.18.
As for TGAATGAGGTTAAAGATCACGGAACGTGGCGTCG, the PBM binding z-score in [1] came to 0.603; in assay [2], 2.83; in assay [3], 1.49; in [4] it was 0.843; in assay [5] it was 5.25; in assay [6] it was 2.72. Also, the PBM binding z-score in assay [7] was 0.0245; in [8] it was 2.22; in assay [9], 0.625.
Regarding ACAGACAGGTGATGAAGGTCACTCAGGCTATCAT, the PBM binding z-score in [1] amounted to 3.75; in assay [2], 3.15; in assay [3], 2.94; in assay [4], 0.355; in assay [5] it was 2.67; in assay [6], 2.81. Also, the PBM binding z-score in [7] is 0.677; in assay [8] it was 4.67; in assay [9] it was 1.51.
For the sequence CCGACTGGGGCATAAGGTTACTATAAGCCAGCCC, the PBM binding z-score is 1.38 in [1]; 1.37 in [2]; 0.813 in [3]; -0.277 in assay [4]; 1.04 in assay [5]; 1.59 in assay [6]. The PBM binding z-score in assay [7] turned out to be 0.819; in [8] it was 0.306; in [9] it was 0.0174.
As to CGAGCTAGGTCATCCAGGACAGTGAATACATTGA, the PBM binding z-score in assay [1] came to 3.01; in [2] it was 3.93; in [3], 4.72; in assay [4] it was 1.97; in assay [5], 2.89; in [6], 3.48. Further, the values for the PBM binding z-score in assay [7], in assay [8] and in assay [9] were 1.79, 4.4 and 1.91, respectively.
Regarding CCTACTGCGCCATCAGGTCATTGATATCAACGTT, the PBM binding z-score amounted to 2.85 in assay [1]; 1.59 in assay [2]; 1.53 in assay [3]; 1.5 in [4]; 1.3 in assay [5]; 3.49 in assay [6]. Further, the values for the PBM binding z-score in assay [7], in assay [8] and in [9] were 3.56, 2.07 and 2.17, respectively.
Regarding GCTGCTAGGTGAGGTTGGTCAGCTAACGGGTACG, the PBM binding z-score in assay [1] was 0.45; in assay [2], -0.285; in [3] it was -0.239; in assay [4], -0.389; in assay [5] it was -0.532; in [6], 0.337. In addition, the PBM binding z-score in [7] is -0.133; in assay [8], -0.472; in assay [9], -0.159.
As for GCTAGTTGGTCAGAAAAAGGTCACACACCGGTCG, the PBM binding z-score is 5.21 in assay [1]; 5.28 in [2]; 4.72 in assay [3]; 0.268 in assay [4]; 4.82 in assay [5]; 3.52 in assay [6]. The results for the PBM binding z-score in assay [7], in assay [8] and in assay [9] were 1.44, 3.77 and 1.71, respectively.
Take GGAACGAGCGCAAGTTGATAGCAGAGTTTGATGG: the PBM binding z-score in assay [1] is -0.846; in assay [2] it was -0.499; in assay [3] it was -0.47; in assay [4], 0.0943; in assay [5], -0.499; in assay [6], -1.01. Further, the PBM binding z-score was -0.971 in [7], -0.693 in assay [8] and -0.311 in assay [9].

The values are drawn from the supplement of paper PMC6555819.
